# Data published in article PMC7862700, “An all-to-all approach to the identification of sequence-specific readers for epigenetic DNA modifications on cytosine”.
# Legend:
# Experiment in all cases: DAPPL (digital affinity profiling via proximity ligation, sequencing); 10 mM Tris-HCl pH 7.5, 50 mM NaCl, 1 mM DTT, 4% glycerol, room temperature, 30 min; GST-TFs on glutathione beads, 16-mer random dsDNA library, 0.1% formaldehyde crosslink after washing; high values mean tight binding
# Conditions in all cases: protein: recombinant; tags: N-terminal GST; dsDNA, one strand shown
# [1] = target: T1, FLI1 (Homo sapiens, UniProt Q01543 1-452)
# T1 sequence: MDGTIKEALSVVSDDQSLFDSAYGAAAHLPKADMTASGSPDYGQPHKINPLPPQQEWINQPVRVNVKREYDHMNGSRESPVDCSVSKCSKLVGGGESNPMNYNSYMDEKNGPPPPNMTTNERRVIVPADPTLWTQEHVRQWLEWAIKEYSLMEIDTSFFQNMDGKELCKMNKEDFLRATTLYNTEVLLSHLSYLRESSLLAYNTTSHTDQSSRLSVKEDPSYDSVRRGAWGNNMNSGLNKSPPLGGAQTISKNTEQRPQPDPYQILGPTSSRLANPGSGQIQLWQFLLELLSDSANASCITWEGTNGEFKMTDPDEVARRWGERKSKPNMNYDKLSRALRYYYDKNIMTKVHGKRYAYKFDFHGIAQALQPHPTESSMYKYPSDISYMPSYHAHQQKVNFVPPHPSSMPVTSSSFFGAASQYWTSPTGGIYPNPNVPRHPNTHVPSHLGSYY
# Method in brief: (§1)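 Human transcription factors carrying a GST fusion were produced in yeast, bound to glutathione beads, tagged with DNA barcodes and pooled together with a tag-only sample. Each pool was held with 200 nmole of a random double-stranded 16-mer DNA library in Tris/NaCl/DTT/glycerol buffer for 30 min at room temperature, then washed, crosslinked in 0.1% formaldehyde, proximity-ligated with BsaI/T4 ligase (1 h, 37 °C), PCR-amplified and sequenced on an Illumina NextSeq500. Binding signal is the read frequency of each hexamer for a given factor divided by its frequency in the tag-only sample.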
# [2] = target: T2, GABPA (Homo sapiens, UniProt Q06546 1-454)
# T2 sequence: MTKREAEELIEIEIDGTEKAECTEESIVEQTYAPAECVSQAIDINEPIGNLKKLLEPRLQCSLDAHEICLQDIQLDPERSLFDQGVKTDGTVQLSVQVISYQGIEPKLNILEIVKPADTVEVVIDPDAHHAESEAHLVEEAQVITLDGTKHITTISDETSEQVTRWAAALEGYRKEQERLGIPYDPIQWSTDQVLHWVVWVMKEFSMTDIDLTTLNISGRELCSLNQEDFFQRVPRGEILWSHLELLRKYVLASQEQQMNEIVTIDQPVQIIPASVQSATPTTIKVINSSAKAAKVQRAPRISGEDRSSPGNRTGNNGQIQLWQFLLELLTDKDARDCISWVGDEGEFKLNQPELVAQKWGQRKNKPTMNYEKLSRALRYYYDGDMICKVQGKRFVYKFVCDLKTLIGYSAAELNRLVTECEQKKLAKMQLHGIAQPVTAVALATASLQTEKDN
# Method in brief: as §1
# [3] = target: T3, ERG (Homo sapiens, UniProt P11308 1-479)
# T3 sequence: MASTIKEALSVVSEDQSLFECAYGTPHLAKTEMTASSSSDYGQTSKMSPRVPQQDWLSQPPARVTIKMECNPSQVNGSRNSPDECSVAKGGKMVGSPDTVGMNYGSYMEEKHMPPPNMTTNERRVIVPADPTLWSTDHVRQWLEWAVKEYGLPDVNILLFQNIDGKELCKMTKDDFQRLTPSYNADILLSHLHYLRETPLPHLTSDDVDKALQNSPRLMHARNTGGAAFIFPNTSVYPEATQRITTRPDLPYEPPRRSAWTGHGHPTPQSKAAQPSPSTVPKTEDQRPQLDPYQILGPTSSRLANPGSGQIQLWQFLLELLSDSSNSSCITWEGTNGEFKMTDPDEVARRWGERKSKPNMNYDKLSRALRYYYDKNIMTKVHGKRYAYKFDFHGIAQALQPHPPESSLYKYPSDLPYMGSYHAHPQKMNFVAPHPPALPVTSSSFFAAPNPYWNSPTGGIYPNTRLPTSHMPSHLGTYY
# Method in brief: as §1
# [4] = target: ELF1 (Homo sapiens, UniProt P32519 1-619)
# Sequence of ELF1 (P32519 whole entry): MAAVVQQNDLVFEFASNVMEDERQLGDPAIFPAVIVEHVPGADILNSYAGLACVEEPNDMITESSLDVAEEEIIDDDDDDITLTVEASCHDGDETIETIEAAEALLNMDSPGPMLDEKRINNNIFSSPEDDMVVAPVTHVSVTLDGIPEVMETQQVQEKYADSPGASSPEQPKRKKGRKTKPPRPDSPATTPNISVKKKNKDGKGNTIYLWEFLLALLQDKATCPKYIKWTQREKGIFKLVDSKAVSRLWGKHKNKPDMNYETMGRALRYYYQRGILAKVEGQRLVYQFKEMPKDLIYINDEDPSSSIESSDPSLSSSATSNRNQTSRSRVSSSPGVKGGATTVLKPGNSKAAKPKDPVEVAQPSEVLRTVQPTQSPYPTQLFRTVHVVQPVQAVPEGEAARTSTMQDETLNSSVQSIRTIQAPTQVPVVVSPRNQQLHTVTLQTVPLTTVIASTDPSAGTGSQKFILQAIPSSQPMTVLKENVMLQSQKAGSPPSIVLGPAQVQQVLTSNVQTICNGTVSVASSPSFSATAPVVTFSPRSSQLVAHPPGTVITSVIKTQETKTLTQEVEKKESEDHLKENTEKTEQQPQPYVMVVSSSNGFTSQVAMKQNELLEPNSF
# Method in brief: as §1
# [5] = target: T4, EHF (Homo sapiens, UniProt Q9NZC4 1-300)
# T4 sequence: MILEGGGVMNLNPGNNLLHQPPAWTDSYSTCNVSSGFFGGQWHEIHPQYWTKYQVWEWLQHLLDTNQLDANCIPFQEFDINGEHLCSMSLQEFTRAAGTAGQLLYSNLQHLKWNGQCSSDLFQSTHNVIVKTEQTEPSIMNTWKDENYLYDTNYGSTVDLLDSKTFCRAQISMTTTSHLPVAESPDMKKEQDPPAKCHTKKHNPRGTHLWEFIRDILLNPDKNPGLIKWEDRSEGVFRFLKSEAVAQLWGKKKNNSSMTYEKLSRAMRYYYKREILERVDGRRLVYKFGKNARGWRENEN
# Method in brief: as §1
# [6] = target: SPI1 (Homo sapiens, UniProt P17947 1-270)
# Method in brief: as §1
# [7] = target: SPIB (Homo sapiens, UniProt Q01892 1-262)
# Sequence of SPIB (Q01892 whole entry): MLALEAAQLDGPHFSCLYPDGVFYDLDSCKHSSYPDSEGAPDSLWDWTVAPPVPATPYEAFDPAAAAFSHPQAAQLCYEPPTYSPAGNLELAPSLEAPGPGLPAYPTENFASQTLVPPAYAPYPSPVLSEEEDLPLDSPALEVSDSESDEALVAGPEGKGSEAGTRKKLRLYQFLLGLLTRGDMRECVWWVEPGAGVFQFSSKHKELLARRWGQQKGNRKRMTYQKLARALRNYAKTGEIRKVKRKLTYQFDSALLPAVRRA
# Method in brief: as §1
# [8] = target: T5, ELK3 (Homo sapiens, UniProt P41970 1-407)
# T5 sequence: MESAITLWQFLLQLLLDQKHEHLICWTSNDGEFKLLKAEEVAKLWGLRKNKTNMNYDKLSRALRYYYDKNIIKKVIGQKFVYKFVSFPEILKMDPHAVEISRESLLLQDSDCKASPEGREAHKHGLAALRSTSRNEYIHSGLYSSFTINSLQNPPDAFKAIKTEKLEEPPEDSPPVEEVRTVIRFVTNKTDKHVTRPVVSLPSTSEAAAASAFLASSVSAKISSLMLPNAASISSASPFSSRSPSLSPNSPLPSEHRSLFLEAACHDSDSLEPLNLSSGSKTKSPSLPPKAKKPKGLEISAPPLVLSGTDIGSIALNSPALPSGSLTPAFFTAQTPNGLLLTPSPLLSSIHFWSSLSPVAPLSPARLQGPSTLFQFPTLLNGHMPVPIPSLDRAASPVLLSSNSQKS
# Method in brief: as §1
# [9] = target: T6, FEV (Homo sapiens, UniProt Q99581 1-238)
# T6 sequence: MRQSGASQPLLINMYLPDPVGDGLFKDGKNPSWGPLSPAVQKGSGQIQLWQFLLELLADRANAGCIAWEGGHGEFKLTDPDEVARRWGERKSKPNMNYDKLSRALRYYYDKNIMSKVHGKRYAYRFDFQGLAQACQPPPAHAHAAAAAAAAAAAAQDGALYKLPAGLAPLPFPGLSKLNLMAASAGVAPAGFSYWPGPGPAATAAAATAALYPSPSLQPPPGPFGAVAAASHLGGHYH
# Method in brief: as §1
# [10] = target: ETV5 (Homo sapiens, UniProt P41161 1-510)
# Sequence of ETV5 (P41161 whole entry): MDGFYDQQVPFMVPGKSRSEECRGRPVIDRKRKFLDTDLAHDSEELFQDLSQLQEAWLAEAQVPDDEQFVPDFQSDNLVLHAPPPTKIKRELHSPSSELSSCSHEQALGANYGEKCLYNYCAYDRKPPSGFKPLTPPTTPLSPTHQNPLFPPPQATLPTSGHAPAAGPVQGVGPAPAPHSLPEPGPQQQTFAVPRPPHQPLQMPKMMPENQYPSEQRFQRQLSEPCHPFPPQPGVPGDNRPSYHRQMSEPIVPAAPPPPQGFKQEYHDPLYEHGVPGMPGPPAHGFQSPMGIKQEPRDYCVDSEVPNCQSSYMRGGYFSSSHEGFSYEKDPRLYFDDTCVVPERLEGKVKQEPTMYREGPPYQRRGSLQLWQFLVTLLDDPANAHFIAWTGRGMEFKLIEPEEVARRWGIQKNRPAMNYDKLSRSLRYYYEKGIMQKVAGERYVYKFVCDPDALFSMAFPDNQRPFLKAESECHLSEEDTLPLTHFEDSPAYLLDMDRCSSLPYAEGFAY
# Method in brief: as §1
# [11] = target: T7, SPIC (Homo sapiens, UniProt Q8N5J4 1-248)
# T7 sequence: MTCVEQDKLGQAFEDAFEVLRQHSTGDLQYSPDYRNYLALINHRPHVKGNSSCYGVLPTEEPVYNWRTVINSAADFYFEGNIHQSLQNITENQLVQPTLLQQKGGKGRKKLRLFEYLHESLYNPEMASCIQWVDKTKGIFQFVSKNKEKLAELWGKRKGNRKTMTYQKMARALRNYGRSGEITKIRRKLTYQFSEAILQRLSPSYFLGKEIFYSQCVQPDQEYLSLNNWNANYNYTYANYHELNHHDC
# Method in brief: as §1
# [12] = target: ELF4 (Homo sapiens, UniProt Q99607 1-663)
# Sequence of ELF4 (Q99607 whole entry): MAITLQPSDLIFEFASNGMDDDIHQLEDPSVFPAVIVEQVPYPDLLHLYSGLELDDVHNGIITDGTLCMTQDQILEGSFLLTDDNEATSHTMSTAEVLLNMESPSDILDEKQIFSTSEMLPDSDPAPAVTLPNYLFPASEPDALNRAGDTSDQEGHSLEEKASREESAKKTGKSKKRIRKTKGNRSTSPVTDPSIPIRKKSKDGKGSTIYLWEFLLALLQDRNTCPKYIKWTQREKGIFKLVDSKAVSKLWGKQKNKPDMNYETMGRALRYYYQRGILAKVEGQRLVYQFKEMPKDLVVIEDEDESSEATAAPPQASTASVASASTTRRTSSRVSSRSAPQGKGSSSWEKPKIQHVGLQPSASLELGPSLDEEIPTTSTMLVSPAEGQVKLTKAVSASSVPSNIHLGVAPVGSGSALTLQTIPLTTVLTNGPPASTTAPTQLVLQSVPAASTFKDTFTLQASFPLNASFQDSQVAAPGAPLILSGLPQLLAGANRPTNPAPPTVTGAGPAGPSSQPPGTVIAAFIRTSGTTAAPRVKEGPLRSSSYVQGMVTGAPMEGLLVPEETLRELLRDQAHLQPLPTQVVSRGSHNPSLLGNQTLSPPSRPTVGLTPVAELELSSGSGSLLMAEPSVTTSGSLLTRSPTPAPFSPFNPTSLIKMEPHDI
# Method in brief: as §1
# [13] = target: ETV1 (Homo sapiens, UniProt P50549 1-477)
# Sequence of ETV1 (P50549 whole entry): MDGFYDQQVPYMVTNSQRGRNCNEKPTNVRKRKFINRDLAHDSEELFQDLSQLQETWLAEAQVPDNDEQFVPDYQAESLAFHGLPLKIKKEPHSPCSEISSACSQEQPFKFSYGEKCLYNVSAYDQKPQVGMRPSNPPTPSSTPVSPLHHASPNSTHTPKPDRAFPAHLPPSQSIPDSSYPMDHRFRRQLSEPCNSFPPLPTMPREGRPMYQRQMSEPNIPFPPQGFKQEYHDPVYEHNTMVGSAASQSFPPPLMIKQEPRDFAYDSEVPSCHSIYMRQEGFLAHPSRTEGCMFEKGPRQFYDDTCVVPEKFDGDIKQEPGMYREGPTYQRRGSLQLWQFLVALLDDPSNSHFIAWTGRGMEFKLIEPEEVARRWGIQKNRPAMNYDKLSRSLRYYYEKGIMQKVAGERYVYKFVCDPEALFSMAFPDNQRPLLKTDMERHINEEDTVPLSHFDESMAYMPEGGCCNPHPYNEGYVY
# Method in brief: as §1
# [14] = target: T8, ERF (Homo sapiens, UniProt P50548 1-548)
# T8 sequence: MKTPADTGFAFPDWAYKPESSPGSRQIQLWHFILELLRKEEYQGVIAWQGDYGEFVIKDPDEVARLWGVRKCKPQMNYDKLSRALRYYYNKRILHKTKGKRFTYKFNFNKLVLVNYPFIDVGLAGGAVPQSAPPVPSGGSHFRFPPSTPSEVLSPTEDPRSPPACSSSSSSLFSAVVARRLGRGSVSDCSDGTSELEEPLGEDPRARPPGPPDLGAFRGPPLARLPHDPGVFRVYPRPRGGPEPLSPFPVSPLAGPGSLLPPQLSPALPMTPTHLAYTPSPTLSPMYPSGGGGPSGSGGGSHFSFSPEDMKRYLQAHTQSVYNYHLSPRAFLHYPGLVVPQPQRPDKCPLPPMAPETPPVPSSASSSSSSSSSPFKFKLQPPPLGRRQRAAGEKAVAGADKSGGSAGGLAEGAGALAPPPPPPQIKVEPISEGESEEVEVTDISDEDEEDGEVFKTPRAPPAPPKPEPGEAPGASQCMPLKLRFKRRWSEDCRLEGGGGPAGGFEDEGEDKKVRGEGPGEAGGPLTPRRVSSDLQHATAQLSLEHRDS
# Method in brief: as §1
# [15] = target: T9, ETS2 (Homo sapiens, UniProt P15036 1-469)
# T9 sequence: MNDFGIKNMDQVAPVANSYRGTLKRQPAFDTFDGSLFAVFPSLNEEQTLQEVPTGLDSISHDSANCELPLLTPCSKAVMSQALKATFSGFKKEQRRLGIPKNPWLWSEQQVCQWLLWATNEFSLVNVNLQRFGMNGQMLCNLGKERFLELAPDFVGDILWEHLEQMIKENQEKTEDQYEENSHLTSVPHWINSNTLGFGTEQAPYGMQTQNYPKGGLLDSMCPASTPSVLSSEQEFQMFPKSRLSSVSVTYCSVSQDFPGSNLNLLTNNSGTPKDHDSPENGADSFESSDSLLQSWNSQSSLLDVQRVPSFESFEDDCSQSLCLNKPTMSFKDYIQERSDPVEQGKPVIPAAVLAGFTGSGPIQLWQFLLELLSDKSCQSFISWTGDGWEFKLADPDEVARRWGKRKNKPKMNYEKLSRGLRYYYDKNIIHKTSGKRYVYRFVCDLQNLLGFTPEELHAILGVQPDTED
# Method in brief: as §1
# [16] = target: T10, SPDEF (Homo sapiens, UniProt O95238 1-335)
# T10 sequence: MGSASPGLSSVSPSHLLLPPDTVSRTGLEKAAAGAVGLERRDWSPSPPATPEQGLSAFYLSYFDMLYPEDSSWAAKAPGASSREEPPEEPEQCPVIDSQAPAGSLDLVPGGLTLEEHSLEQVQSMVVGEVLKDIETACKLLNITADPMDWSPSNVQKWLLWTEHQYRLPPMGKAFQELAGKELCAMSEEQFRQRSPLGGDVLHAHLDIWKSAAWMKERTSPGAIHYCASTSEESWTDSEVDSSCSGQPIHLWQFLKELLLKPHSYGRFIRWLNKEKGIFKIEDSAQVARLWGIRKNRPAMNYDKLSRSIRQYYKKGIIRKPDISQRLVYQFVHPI
# Method in brief: as §1
# [17] = target: T11, ETV3 (Homo sapiens, UniProt P41162-2 1-143)
# T11 sequence: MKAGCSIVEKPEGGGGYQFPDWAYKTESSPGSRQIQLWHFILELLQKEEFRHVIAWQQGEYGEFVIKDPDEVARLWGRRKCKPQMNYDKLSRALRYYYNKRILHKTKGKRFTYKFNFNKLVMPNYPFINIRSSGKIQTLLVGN
# Method in brief: as §1
# [18] = target: ETV6 (Homo sapiens, UniProt P41212 1-452)
# Sequence of ETV6 (P41212 whole entry): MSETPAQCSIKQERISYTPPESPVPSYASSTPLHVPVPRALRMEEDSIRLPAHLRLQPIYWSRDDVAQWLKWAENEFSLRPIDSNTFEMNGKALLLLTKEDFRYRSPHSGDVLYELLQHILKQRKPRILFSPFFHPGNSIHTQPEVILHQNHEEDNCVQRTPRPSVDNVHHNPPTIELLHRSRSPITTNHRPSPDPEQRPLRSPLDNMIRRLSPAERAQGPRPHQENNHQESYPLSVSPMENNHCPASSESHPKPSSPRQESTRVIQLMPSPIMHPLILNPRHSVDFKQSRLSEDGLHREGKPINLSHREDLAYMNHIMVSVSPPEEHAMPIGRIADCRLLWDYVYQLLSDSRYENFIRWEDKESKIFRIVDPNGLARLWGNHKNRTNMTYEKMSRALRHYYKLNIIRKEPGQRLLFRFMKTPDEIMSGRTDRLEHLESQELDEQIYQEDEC
# Method in brief: as §1
sequence,measurement,setting,value
CGCTAT,binding signal,[1],"1.13 fold enrichment (6-mer frequency, TF over GST control)"
same,binding signal,[2],"1.07 fold enrichment (6-mer frequency, TF over GST control)"
same,binding signal,[3],"1.09 fold enrichment (6-mer frequency, TF over GST control)"
same,binding signal,[4],"1.09 fold enrichment (6-mer frequency, TF over GST control)"
same,binding signal,[5],"1.06 fold enrichment (6-mer frequency, TF over GST control)"
same,binding signal,[6],"1.11 fold enrichment (6-mer frequency, TF over GST control)"
same,binding signal,[7],"1.12 fold enrichment (6-mer frequency, TF over GST control)"
same,binding signal,[8],"1.13 fold enrichment (6-mer frequency, TF over GST control)"
same,binding signal,[9],"1.04 fold enrichment (6-mer frequency, TF over GST control)"
same,binding signal,[10],"1.1 fold enrichment (6-mer frequency, TF over GST control)"
same,binding signal,[11],"1.01 fold enrichment (6-mer frequency, TF over GST control)"
same,binding signal,[12],"1.15 fold enrichment (6-mer frequency, TF over GST control)"
same,binding signal,[13],"1.09 fold enrichment (6-mer frequency, TF over GST control)"
same,binding signal,[14],"1.16 fold enrichment (6-mer frequency, TF over GST control)"
same,binding signal,[15],"1.03 fold enrichment (6-mer frequency, TF over GST control)"
same,binding signal,[16],"1.1 fold enrichment (6-mer frequency, TF over GST control)"
same,binding signal,[17],"1.14 fold enrichment (6-mer frequency, TF over GST control)"
same,binding signal,[18],"1.09 fold enrichment (6-mer frequency, TF over GST control)"
